According to PubChem BioAssay (Tox21):
The source made the active and inactive calls. The call rests on the fitted dose curve; in most records, active means well fitted activation curve with a large enough effect in the repeat runs; inconclusive means weak or mixed curves; inactive means flat fitted curve, though single readings scatter.
On the % scale 0 is the no-effect control and ±100 the full control effect.

Test: Caspase-3/7 induction in CHO-K1 cells by small molecules, qHTS assay (AID 1346980); further: nearly all actives have a fitted effect of over 15% in size
Settings: CHO-K1 caspase-3/7 induction, Caspase-Glo luminescence, 17 h; series mostly up to 92.4 µM; caspase-3/7 activation: at the top concentration
In short: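 Wild-type cells were seeded at 1,500 per well and settled 5 hr at 37 C, 5% CO2, then exposed to DMSO-dissolved compounds for 17 hr. Caspase-Glo 3/7 reagent was added, and luminescence was read after 30min at room temperature.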
For `CCCCCCCCCCCCCCC1CO1` (stereo not given), the “caspase-3/7 activation” value was 0.06% (inactive).
In the case of `CC(=O)O[C@@H]1C(=O)O[C@@H]2[C@H]1OC(=O)[C@@H]2OC(C)=O`, the “caspase-3/7 activation” value was -1.24% [at 42.5 µM] (inactive).
With `CC(C)(Oc1ccc(Cl)cc1)C(=O)OCCCOC(=O)C(C)(C)Oc1ccc(Cl)cc1` the “caspase-3/7 activation” value was 0.975% [at 42.5 µM] (inactive).
With `CCCCC(CC)(CO)CO` the “caspase-3/7 activation” value was -0.0722% (inactive).
For `N#CCc1cccc(C(F)(F)F)c1`, the “caspase-3/7 activation” value was -0.105% (inactive).
With `CC(C)(C)c1ccc(S)cc1` the “caspase-3/7 activation” value was 2.86% (inactive).
In the case of `O=C(O)c1cn(C2CC2)c2cc(Cl)c(F)cc2c1=O`, the “caspase-3/7 activation” value was -0.561% [at 42.5 µM] (inactive).
With `Nc1nc(CC(=O)O)cs1` the “caspase-3/7 activation” value was 0.345% (inactive).
In the case of `CC[C@@H]1C[C@H](N(Cc2cc(C(F)(F)F)cc(C(F)(F)F)c2)C(C)=O)c2cc(C(F)(F)F)ccc2N1C(=O)OC(C)C`, the “caspase-3/7 activation” value was 0.137% (inactive).
For `CC(=O)/C=C/C1C(C)=CCCC1(C)C` (stereo not given), the “caspase-3/7 activation” value was 0.226% (inactive).
In the case of `CC(C)c1cccc(C(C)C)c1NC(=O)NS(=O)(=O)c1cc(C(C)(C)O)co1`, the “caspase-3/7 activation” value was -0.0257% (inactive).
For `C1CCC2OC2C1` (stereo not given), the “caspase-3/7 activation” value was 0.22% (inactive).
With `CC(C)CCCC(C)CCO` (stereo not given) the “caspase-3/7 activation” value was 0.181% (inactive).
For `O=[N+]([O-])c1cccc(Cl)c1Cl`, the “caspase-3/7 activation” value was -0.695% (inactive).
In the case of `CCCCCCCCN(C)C`, the “caspase-3/7 activation” value was 0.225% (inactive).
In the case of `O=C(C(=O)c1ccc(Br)cc1)c1ccc(Br)cc1`, the caspase-3/7 activation was 0.394% [at 19 µM] (inactive).
For `CC(C)CC=O`, the “caspase-3/7 activation” value was -0.0203% (inactive).
For `COc1ccc(OC)c(OC)c1`, the “caspase-3/7 activation” value was -0.206% (inactive).
In the case of `CC(=O)OCCc1ccccc1`, the “caspase-3/7 activation” value was 0.0541% (inactive).
In the case of `C=CCCCCCC`, the “caspase-3/7 activation” value was 1.55% (inactive).
For `COc1ccc(C(C)=O)cc1`, the “caspase-3/7 activation” value was 0.478% (inactive).
With `O=C(/C=C/c1ccc(O)c(O)c1)O[C@@H]1C[C@](O)(C(=O)O)C[C@@H](O)[C@H]1O` the “caspase-3/7 activation” value was -0.538% (inactive).
In the case of `COC(Cc1ccccc1)OC`, the “caspase-3/7 activation” value was 0.102% (inactive).
In the case of `O=C(Cl)c1c(Cl)cccc1Cl`, the “caspase-3/7 activation” value was 1.51% (inactive).
In the case of `CCc1nn(C2CCCCC2)c2cc(C3(C#N)CCC(C(=O)O)CC3)ccc12` (stereo not given), the “caspase-3/7 activation” value was 0.539% (inactive).
